Assay results from PubChem BioAssay AID1851 (National Center for Advancing Translational Sciences (NCATS), 2009).
The campaign covered roughly 16,000 compounds. About 5,700 (36%) were called active. Not shown: some 24% with an inconclusive outcome. The call rests on the fitted dose curve; in most records, active means well fitted curve in the direction sought with a large enough effect; inconclusive means small, poorly fitted or top-dose-only effect, or effect the other way; inactive means no such curve, though single readings can be large or run the other way. The list shows a part of the results.

Molecular target: Cytochrome P450 1A2 (Homo sapiens) (UniProt P05177)
Assay: Cytochrome panel assay with activity outcomes
Conditions: recombinant CYP, pro-luciferin dealkylation, luminescence, p450-cyp1a2; series mostly up to 57.1 µM; activity, negative = inhibition: at the top concentration
On the % scale 0 is the no-effect control and ±100 the full control effect.

Cytochrome P450 1A2 (Homo sapiens), sequence (P05177 whole entry, looked up): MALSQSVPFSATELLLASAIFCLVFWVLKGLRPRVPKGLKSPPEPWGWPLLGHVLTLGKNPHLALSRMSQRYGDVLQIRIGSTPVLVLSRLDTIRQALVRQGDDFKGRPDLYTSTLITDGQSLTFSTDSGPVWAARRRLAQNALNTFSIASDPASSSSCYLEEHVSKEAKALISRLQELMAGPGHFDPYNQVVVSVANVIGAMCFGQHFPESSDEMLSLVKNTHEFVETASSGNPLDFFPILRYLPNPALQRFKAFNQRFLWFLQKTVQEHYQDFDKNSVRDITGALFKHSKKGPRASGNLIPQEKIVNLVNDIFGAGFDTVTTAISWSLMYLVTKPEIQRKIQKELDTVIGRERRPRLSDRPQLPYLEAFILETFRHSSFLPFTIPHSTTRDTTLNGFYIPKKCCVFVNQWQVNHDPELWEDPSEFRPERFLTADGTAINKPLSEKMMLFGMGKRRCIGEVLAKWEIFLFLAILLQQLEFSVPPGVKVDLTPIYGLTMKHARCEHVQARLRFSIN

SMILES	AC50	activity, negative = inhibition
CN(C)C(=O)c1ccc(-c2nccc(NCc3cccnc3)n2)cc1	15.8 µM (active)	–
CC(=O)N1CCC2(CC1)CN(Cc1ccccc1)C2	–	3.64% (inactive)
Cc1ccccc1C(=O)Nc1ccc(C(=O)NNC(=O)CCCOc2ccc(Cl)cc2Cl)cc1	–	-24.9% (inactive)
O=C(Oc1ccc2ccccc2c1Br)N1CCCCCC1	4.47 µM (active)	–
O=c1c(-c2ccc(F)cc2)nc2cnc(N3CCNCC3)nc2n1Cc1ccc(F)cc1	15.8 µM (active)	–
CCOc1ccc(NC(=S)N(Cc2ccc(Cl)cc2)Cc2ccco2)cc1	3.55 µM (active)	–
CCCCCCCCC(=O)N/N=C/c1ccccn1	4.47 µM (active)	–
C[C@@]1(CCOCc2ccccc2)NC(=O)NC1=O	–	-13.5% [at 11.4 µM] (inactive)
CCN1C(=O)[C@H]2[C@H]3[C@H](O)[C@H](O)C/C(=N/NC(=O)OCc4ccccc4)[C@@H]3CC[C@@H]2C1=O	–	-2.34% [at 11.4 µM] (inactive)
CCCCC#Cc1ccccc1CC(=O)Nc1ccccc1	2.51 µM (active)	–
COc1ccc2cc3cc(C(=O)NCCN4CCN(c5ccccc5F)CC4)oc3nc2c1	15.8 µM (active)	–
CC(=O)OC[C@H]1O[C@@H](O/N=C(\C)CCN2CCc3nc(-c4ccccc4)c(-c4ccccc4)cc3C2)[C@H](OC(C)=O)[C@@H](OC(C)=O)[C@H]1OC(C)=O	–	-0.893% [at 11.4 µM] (inactive)
Cc1cnc(CNc2cc(-c3ccc(C(=O)N(C)C)cc3)ncn2)cn1	–	-0.907% (inactive)
Cc1cc(OC(=O)c2ccccc2Cl)cc(=O)n1C	3.55 µM (active)	–
Cc1c(O)c(=O)n(-c2ccccc2)n1C	–	-12.4% [at 25.6 µM] (inactive)
COc1ccccc1CN1CC[C@@]2(CCCN(C(=O)c3cccn3C)C2)C1	–	2.49% (inactive)
COc1ccc2nc(/N=C\N(C)C)sc2c1	0.631 µM (active)	–
Cc1cccc(CCNc2nc3ccccc3n3nnnc23)c1	0.891 µM (active)	–
O=C(c1ccncc1)N1CCC2(CCCN(C(c3ccccc3)c3ccccc3)C2)CC1	0.2 µM (active)	–
CC(C)Oc1ccc2ccccc2c1C=O	1.12 µM (active)	–
NCC[C@H](O)C(=O)N[C@H]1C[C@@H](N)[C@@H](O[C@H]2O[C@@H](CN)[C@@H](O)[C@@H](O)[C@@H]2O)[C@@H](O)[C@@H]1O[C@H]1O[C@@H](CO)[C@@H](O)[C@@H](N)[C@@H]1O	–	-4.21% [at 25.6 µM] (inactive)
C/C(=N\Nc1ccc([N+](=O)[O-])cc1)c1cccc(N)c1	1.26 µM (active)	–

SMILES	AC50	activity, negative = inhibition
COc1ccc(C(=O)NC2CCN(C(=S)Nc3cccc(C)c3)CC2)cc1	–	7.46% (inactive)
N[C@@H](Cc1nn[nH]n1)C(=O)O	–	-8.69% [at 11.4 µM] (inactive)
COc1ccc(Oc2ncc3nc(-c4ccc(Cl)cc4)c(=O)n(C)c3n2)cc1	0.631 µM (active)	–
COc1ccc(O[C@H]2C=C[C@@H](c3ccccc3)O[C@H]2COC(=O)CC/C(C)=N\O[C@@H](C)CN2CCCc3nc(C)c(C)cc32)cc1	–	2.58% [at 11.4 µM] (inactive)
COc1ccccc1OCC(=O)N/N=C1/SCC(=O)N1Cc1ccccc1	5.01 µM (active)	–
CCOC(=O)c1oc2ccccc2c1NC(=O)c1ccc2c(c1)OCO2	1 µM (active)	–
CC1(C)Cc2c(ccc3ccccc23)C(=O)N1	3.55 µM (active)	–
COc1ccc2[nH]cc(CCNc3nc(-c4ccoc4)nc4ccccc34)c2c1	0.398 µM (active)	–
CN(C)CCCN1c2ccc3ccccc3c2Sc2cccc(Cl)c21	1 µM (active)	–
Cc1ccc(-c2c(C)sc(NC(=O)C3C4CCC(O4)C3C(=O)O)c2C(=O)OC(C)C)cc1 (configuration not stated)	–	-13.6% (inactive)
COc1ccccc1NC(=O)CN1CCN(c2ccccc2F)CC1	25.1 µM (active)	–
CCc1ccc(N(C(=O)c2snc(C(N)=O)c2N)C(C(=O)NCCC(C)C)c2c[nH]c3ccccc23)cc1 (configuration not stated)	–	-21.5% (inactive)
Cc1cccc(NC(=O)Cn2c(=O)oc3ccccc32)c1	15.8 µM (active)	–
O=C(c1cccc(F)c1)N1CCC2(CCN(Cc3nccs3)CC2)CC1	1.58 µM (active)	–
CC1(C)S[C@@H]2[C@H](NC(=O)C(N)c3ccccc3)C(=O)N2[C@H]1C(=O)O (some centres not stated)	–	-0.0503% [at 25.6 µM] (inactive)
CC(C)=CCC/C(C)=C/CO/N=C1/C[C@@H](O)[C@@H](O)[C@@H]2[C@@H]3C(=O)N(C4CCCCC4)C(=O)[C@H]3CC[C@H]12	–	-2.85% [at 11.4 µM] (inactive)
Cc1ccc2c(c1)N(CCC(=O)NCC1CCCO1)C(=O)CO2 (configuration not stated)	–	-29.1% (inactive)
O=C(c1cccc(F)c1)N1CCC2(CC1)CCN(c1ccccc1)CC2	15.8 µM (active)	–
CCSc1nnc(NC(=O)C(C(F)(F)F)C(F)(F)F)s1	15.8 µM (active)	–
Cc1cccc(NC(=S)N2CCC(N(C)CC3CCCO3)CC2)c1C (configuration not stated)	–	3.1% (inactive)
CO/N=C\c1ccc(C(=O)N2[C@H](c3ccc(C)cc3)[C@@H](C)CC[C@H]2C(=O)OC)cc1	–	-13.4% [at 11.4 µM] (inactive)
CCOC(OCC)P(=O)(O)CCCNCc1ccc(Cl)c(Cl)c1	–	-38% (inactive)

SMILES	AC50	activity, negative = inhibition
Cc1noc(C)c1-c1nc(N2CCN(C)CC2)c2ccccc2n1	0.316 µM (active)	–
Cc1ccc(N=Nc2c(O)c3ccccc3[nH]c2=O)c(S(=O)(=O)N(C)C)c1	–	-14.6% [at 2.29 µM] (inactive)
COc1ccc(CNc2ncnc3ccc(-c4c(C)noc4C)cc23)c(OC)c1	15.8 µM (active)	–
NCC(=O)Nc1ccccc1	2.51 µM (active)	–
CC12CC[C@@H]3c4ccc(OP(=O)(O)O)cc4CCC3C1CCC2=O (some centres not stated)	–	-13.4% [at 2.29 µM] (inactive)
Cc1cccc(C(=O)c2ccccc2C(=O)O)c1O	–	-1.11% (inactive)
CC1CCN(C(=O)C2CCN(S(=O)(=O)c3cccc4nonc34)CC2)CC1	–	-0.137% (inactive)
O=C(Oc1ccc2c(c1)CN(Cc1ccccc1)CO2)c1ccccc1	–	-14.3% [at 2.29 µM] (inactive)
O=c1c(-c2ccc(F)c(F)c2)nc2cncnc2n1Cc1ccccc1Cl	5.01 µM (active)	–
O=c1cnc2cnc(N3CCOCC3)nc2n1CCc1ccccc1	3.16 µM (active)	–
CC(C)NCC[C@@H](O)c1cc2ccccc2o1	–	-2.1% [at 2.29 µM] (inactive)
CC1CC/C(=C\c2ccc3c(c2)OCO3)C(=O)/C1=C/c1ccc2c(c1)OCO2 (configuration not stated)	3.55 µM (active)	–
Clc1ccc(Cn2c(-c3cccnc3Cl)nc3ccccc32)c(Cl)c1	12.6 µM (active)	–
Cc1ccc(S(=O)(=O)Oc2cc(N)c3c(n2)CCC3)cc1	–	-19.4% [at 2.29 µM] (inactive)
CCSc1nnc(-c2ccc(Cl)cc2)c2ccccc12	7.08 µM (active)	–
Cc1ccc(Cn2cccc(NC(=O)NCc3ccccc3)c2=O)cc1	–	-1.87% (inactive)
CCOC(=O)O[C@]1(C(=O)COC(=O)CC)CC[C@@H]2[C@@H]3CCC4=CC(=O)C=C[C@@]4(C)[C@H]3[C@H](O)C[C@]21C	–	-16.4% [at 25.6 µM] (inactive)
CC[C@@H](c1ccccc1)n1c(=O)n2n(c1=O)[C@H]1[C@H](O)[C@H]3O[C@@H]3/C(=N/OCc3ccccc3)[C@@H]1CC2	–	-0.045% [at 11.4 µM] (inactive)
Cc1cc(NS(=O)(=O)c2ccc(NC(=O)CN3C(=O)c4ccccc4C3=O)cc2)nc(C)n1	–	3.64% (inactive)
Cc1cnc(CNc2ccnc(-c3ccccc3Cl)n2)cn1	12.6 µM (active)	–
O=C(OCCCN1CCCCC1)c1ccc(O)cc1	–	-21.1% [at 11.4 µM] (inactive)
Cc1ccc(C(=O)Nc2cc(Cl)ccc2OC(=O)c2ccc(C)cc2)cc1	10 µM (active)	–

SMILES	AC50	activity, negative = inhibition
Cc1nc2cnc(Nc3ccccc3)nc2n(Cc2cccs2)c1=O	1.58 µM (active)	–
COc1ccc(C2CC(C(F)(F)F)n3nc(C(=O)N(C)Cc4cn(C)nc4C)c(Cl)c3N2)cc1 (configuration not stated)	–	-44.6% (inactive)
COc1ccc(N(CC(=O)N/N=C/c2cccs2)S(=O)(=O)c2ccc(OC)c(OC)c2)cc1	–	1.39% (inactive)
Cc1c(Br)c([N+](=O)[O-])nn1CC(=O)NCc1ccccn1	–	-24% (inactive)
Cc1ccc(C(=O)O)cc1N1C(=O)c2cccc3cc(Br)cc(c23)C1=O	–	-9.48% (inactive)
C#CCCCO/N=C1/C[C@@H](O)[C@@H](O)[C@@H]2[C@@H]3C(=O)N([C@@H](C)c4ccccc4)C(=O)[C@H]3CC[C@@H]12	–	-1.14% [at 11.4 µM] (inactive)
NCS(=O)(=O)O	–	-5.62% [at 2.29 µM] (inactive)
NC(=O)[C@H]1CC2(CC(c3cccc(NC(=O)c4ccccc4)c3)=NO2)CN1C(=O)[C@H]1CCC(=O)N1 (some centres not stated)	–	-9.8% (inactive)
Cc1nc(Oc2ccc(Cl)cc2)c2oc3ccccc3c2n1	0.141 µM (active)	–
c1ccc(C(c2ccccc2)N2CCC3(CCNCC3)CC2)cc1	–	-5.96% (inactive)
NC(Cc1ccccc1)=NCC(=O)O	–	-5.52% [at 11.4 µM] (inactive)
COc1ccc(C(C(=O)NC2CCCCC2)N(C(=O)c2sc(C)nc2C)c2ccc(OC)cc2)cc1 (configuration not stated)	–	-11% (inactive)
Cc1ccc(S(=O)(=O)CCc2nnc(NC(=O)COc3cccc(C)c3)s2)cc1	–	7.38% (inactive)
COc1ccccc1CNc1ncnc2ccc(-c3ccc(N(C)C)cc3)cc12	0.794 µM (active)	–
Cc1ncc(N=Nc2ccccc2Cl)c(-c2ccccc2)n1	0.631 µM (active)	–
O=c1c(-c2ccc(Cl)cc2)nc2cnc(N3CCOCC3)nc2n1C[C@H]1CCCO1	2 µM (active)	–
O=C(Nc1ccc2c(c1)nc1n2CCN(C2CCCCC2)C1)NC1CCCCC1	–	-13.4% (inactive)
Clc1ccc2c(NC3CCC(N4CCCCC4)CC3)ccnc2c1 (configuration not stated)	–	-15.7% [at 2.29 µM] (inactive)
CN(C)c1ncc2nc(-c3cc(F)cc(F)c3)c(=O)n(CCc3ccccc3)c2n1	–	-4.68% (inactive)
CCOc1cc(/C=C2\C(=O)N(Cc3ccc(C)cc3)C(C)=C2C(=O)OC)ccc1O	14.1 µM (active)	–
CNc1ncnc2ccc(-c3cccc(OC)c3)cc12	0.501 µM (active)	–
